Test results from PubChem BioAssay AID1347081 (National Center for Advancing Translational Sciences (NCATS), 2019).
Results filed as inconclusive are left out. Active and inactive are the calls of the source. Calls come from the whole dose curve.

Assay: qHTS for Inhibitors of the Functional Ribonucleoprotein Complex (vRNP) of Lassa (LASV) Arenavirus: Viability assay - alamar blue signal for LASV Confirmatory Screen
Details: LASV vRNP counter-screen cells; series mostly up to 53.9 µM

Compound	Potency	activity change, negative = decreased viability
O=C(Nc1ccc([N+](=O)[O-])cc1Cl)c1cc(Cl)ccc1O	2.17 µM (active)	
S=C(NCc1ccc2c(c1)OCO2)N1CCN(c2ncnc3c2oc2ccccc23)CC1	8.85 µM (active)	
O=c1ccc2ccc(O)c(O)c2o1	inactive	
O=C(Nc1ccccc1)Nc1ccc(-c2ccc(C(=O)[C@H]3CCC[C@H]3C(=O)O)cc2)cc1	inactive	
Clc1nccc2c1ccc1ccccc12	inactive	
O=c1[nH]c2ccccc2n1C1CCN(CCCC(c2ccc(F)cc2)c2ccc(F)cc2)CC1	inactive	
Cc1ccc2c(c1)C1CN(C)CCC1N2 (stereo not drawn)	inactive	
COc1ccc(Cc2nccc3cc(OC)c(OC)cc23)cc1OC	13.7 µM (active)	
CCN(CC)C(=O)N[C@@H]1C=C2c3cccc4[nH]cc(c34)C[C@@H]2N(C)C1	inactive	
CC1OC(=O)[C@@H](C(C)C)NC(=O)C(C(C)C)OC(=O)[C@H](C(C)C)NC(=O)C(C)OC(=O)[C@@H](C(C)C)NC(=O)C(C(C)C)OC(=O)[C@H](C(C)C)NC(=O)C(C)OC(=O)[C@@H](C(C)C)NC(=O)C(C(C)C)OC(=O)[C@H](C(C)C)NC1=O (stereo partly drawn)	1.22 µM (active)	
C=C(C)[C@H]1Cc2c(ccc3c2O[C@@H]2COc4cc(OC)c(OC)cc4[C@@H]2C3=O)O1	0.193 µM (active)	
CN1C(C(=O)Nc2ccccn2)=C(O)c2ccccc2S1(=O)=O	inactive	
Nc1ccc([N+](=O)[O-])cc1O	39.5 µM (active)	
CCC1OC2(C)C(O)C(/C=C/C=C/C=C/c3oc(=O)cc(OC)c3C)OC1(C)C2OC(C)=O (stereo not drawn)	0.109 µM (active)	
CC(O)C(O)[C@H]1CNc2nc(N)[nH]c(=O)c2N1 (stereo partly drawn)	inactive	
CN(C)c1ccc(O)c2c1C[C@H]1C[C@H]3[C@H](N(C)C)C(=O)C(C(N)=O)=C(O)[C@@]3(O)C(=O)C1=C2O	inactive	
O=C1Cc2cc(CCN3CCN(c4nsc5ccccc45)CC3)c(Cl)cc2N1	inactive	
Fc1ccc(CNc2ncnc3ccc(F)cc23)cc1	15.3 µM (active)	
CCCCC/C(C=O)=C\c1ccccc1	inactive	
CC[C@@]1([C@@H]2O[C@@H]([C@H]3O[C@@](O)(CO)[C@H](C)C[C@H]3C)C[C@H]2C)CC[C@H]([C@]2(C)CC[C@]3(C[C@H](O)[C@@H](C)[C@@H]([C@@H](C)[C@@H](OC)[C@H](C)C(=O)O)O3)O2)O1	4.21 µM (active)	
CC(C)=CCC/C(C)=C/CC/C(C)=C/CC[C@]1(C)CCc2c(C)c(O)c(C)c(C)c2O1		6.56% [at 6 µM] (inactive)
CC1=C(C)C(=O)C(CCCCC#CCCCC#CCO)=C(C)C1=O	24.3 µM (active)	
CNCCCC1c2ccccc2C=Cc2ccccc21	24.3 µM (active)	
